Test results from PubChem BioAssay (NCATS).
Inconclusive results are not listed. Active and inactive are the calls of the source. Unless noted, the call rests on the fitted dose curve; in most records, active means well fitted curve in the direction sought with a large enough effect; inconclusive means small, poorly fitted or top-dose-only effect, or another doubt; inactive means no such curve, though single readings can be large; an effect the other way counts as inactive or inconclusive.

What was measured:
[1] = NS1 protein of Zika virus - qHTS assay to identify small molecule inhibitors in human HEK 293 cells (AID 1347053); further: nearly all actives have a fitted effect of over 55% in size; further: potency means the concentration at half of the fitted maximal effect
How it was run: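 HEK 293 cells, seeded 20 h at 37 C, were pretreated with compound 1 h, then infected with ZIKV MR766 (MOI = 0.5) for 24 h. NS1 was read by TR-FRET with two anti-NS1 antibodies, normalized to uninfected and infected wells.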

[2] = qHTS for Inhibitors of the Functional Ribonucleoprotein Complex (vRNP) of Lassa (LASV) Arenavirus: LASV Primary Screen - GLuc reporter signal (AID 1347082; calls by dose curve; tested in HEK293 reporter line; further: series mostly up to about 57 µM; nearly all actives have a fitted effect of over 60% in size)
[3] = qHTS of pediatric cancer cell lines to identify multiple opportunities for drug repurposing: Primary screen for A673 cells (AID 1347092); further: nearly all actives have a fitted effect of over 45% in size; further: potency means the concentration at half of the fitted maximal effect
How it was run: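 48 h compound exposure, A673, 500-1,000 cells/well, 37 degrees C/5% CO2. MIPE: 11-point, 0.78 nM-46 µM; NPC: 8-point, 0.59 nM-46 µM (final). Readout CellTiter-Glo luminescence after 15 min RT.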

[4] = qHTS of pediatric cancer cell lines to identify multiple opportunities for drug repurposing: Primary screen for SK-N-MC cells (AID 1347093); further: potency means the concentration at half of the fitted maximal effect
How it was run: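 Metabolically active cells were quantified by ATP-dependent luminescence (CellTiter-Glo, 15 min at room temperature) following 48 h treatment. Cells had been plated at 500-1,000 per well and settled for 5 h beforehand.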

[5] = qHTS of pediatric cancer cell lines to identify multiple opportunities for drug repurposing: Primary screen for BT-37 cells (AID 1347094); further: potency means the concentration at half of the fitted maximal effect
How it was run: (§1)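 Primary screen of approved and investigational compounds on cells in growth media at 37 degrees C, 5% CO2. MIPE set at 11-point and NPC set at 8-point dilutions; viability scored by ATP-based luminescence at 48 hours.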

[6] = qHTS of pediatric cancer cell lines to identify multiple opportunities for drug repurposing: Primary screen for NB-EBc1 cells (AID 1347095); further: potency means the concentration at half of the fitted maximal effect
How it was run: as §1

[7] = qHTS of pediatric cancer cell lines to identify multiple opportunities for drug repurposing: Primary screen for Saos-2 cells (AID 1347097); further: nearly all actives have a fitted effect of over 40% in size; further: potency means the concentration at half of the fitted maximal effect
How it was run: as §1

[8] = qHTS for Inhibitors of the Functional Ribonucleoprotein Complex (vRNP) of Lassa (LASV) Arenavirus: Viability assay - alamar blue signal for LASV Primary Screen (AID 1347083; calls by dose curve; tested in HEK293 reporter line; further: series mostly up to about 57 µM; nearly all actives have a fitted effect of over 80% in size)
[9] = qHTS for Inhibitors of the Functional Ribonucleoprotein Complex (vRNP) of Lymphocytic Choriomeningitis Arenaviruses (LCMV): Viability assay - alamar blue signal for LCMV Primary Screen (AID 1347085; calls by dose curve; tested in HEK293 reporter line; further: series mostly up to about 57 µM; nearly all actives have a fitted effect of over 80% in size)
[10] = biological target: Nucleoprotein (Lymphocytic choriomeningitis virus (strain Armstrong)) (UniProt P09992); assay: qHTS for Inhibitors of the Functional Ribonucleoprotein Complex (vRNP) of Lymphocytic Choriomeningitis Arenaviruses (LCMV): LCMV Primary Screen - GLuc reporter signal (AID 1347086; calls by dose curve; further: series mostly up to about 57 µM; nearly all actives have a fitted effect of over 70% in size)
[11] = qHTS of pediatric cancer cell lines to identify multiple opportunities for drug repurposing: Primary screen for TC32 cells (AID 1347089); further: nearly all actives have a fitted effect of over 60% in size; further: potency means the concentration at half of the fitted maximal effect
How it was run: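 In the primary qHTS, MIPE compounds were tested at 11 concentrations (0.78 nM to 46 µM) and NPC compounds at 8 (0.59 nM to 46 µM) on TC32 cells for 48 h. CellTiter-Glo luminescence gave viability.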

[12] = qHTS of pediatric cancer cell lines to identify multiple opportunities for drug repurposing: Primary screen for DAOY cells (AID 1347090); further: nearly all actives have a fitted effect of over 55% in size; further: potency means the concentration at half of the fitted maximal effect
How it was run: (§2)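 Cell viability, CellTiter-Glo luminescence; 500-1,000 cells/well, 8- or 11-point titration, 48 h compound exposure at 37 degrees C, 5% CO2. Controls: DMSO neutral, bortezomib 2.3 µM final as positive.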

[13] = qHTS of pediatric cancer cell lines to identify multiple opportunities for drug repurposing: Primary screen for U-2 OS cells (AID 1347096); further: nearly all actives have a fitted effect of over 50% in size
How it was run: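 Cells (500-1,000/well) rested 5 h, then received compounds for 48 h; metabolically active cells were measured by CellTiter-Glo luminescence. Final concentrations spanned up to 46 µM (MIPE, 11-point) or 0.59 nM-46 µM (NPC, 8-point) in primary screens, 11-point in follow-ups.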

[14] = qHTS of pediatric cancer cell lines to identify multiple opportunities for drug repurposing: Primary screen for SJ-GBM2 cells (AID 1347091); further: potency means the concentration at half of the fitted maximal effect
How it was run: as §2

Measured: Potency

Chain of Nucleoprotein (Lymphocytic choriomeningitis virus (strain Armstrong)) (P09992 whole entry, looked up): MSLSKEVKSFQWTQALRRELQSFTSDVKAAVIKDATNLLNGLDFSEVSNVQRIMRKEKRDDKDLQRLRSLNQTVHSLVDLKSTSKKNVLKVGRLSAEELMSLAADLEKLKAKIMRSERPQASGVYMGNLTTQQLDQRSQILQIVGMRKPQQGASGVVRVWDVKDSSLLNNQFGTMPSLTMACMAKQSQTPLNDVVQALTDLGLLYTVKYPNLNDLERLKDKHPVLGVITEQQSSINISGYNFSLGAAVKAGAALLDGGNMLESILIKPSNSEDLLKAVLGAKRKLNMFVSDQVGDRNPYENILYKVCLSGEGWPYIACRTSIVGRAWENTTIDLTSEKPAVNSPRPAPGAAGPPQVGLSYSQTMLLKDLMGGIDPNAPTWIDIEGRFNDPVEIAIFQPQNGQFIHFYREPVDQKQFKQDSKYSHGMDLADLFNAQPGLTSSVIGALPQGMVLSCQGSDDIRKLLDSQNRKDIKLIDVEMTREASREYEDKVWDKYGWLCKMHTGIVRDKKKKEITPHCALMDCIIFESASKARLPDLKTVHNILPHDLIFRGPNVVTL

CCC(OC(C)=O)C(CC(C)NC)(c1ccccc1)c1ccccc1 (configuration not stated)
inactive: [1] | [2] | [6]
active: [3] 27.6 µM | [4] 31 µM | [5] 35.9 µM | [7] 43.7 µM

CC(=O)OC1(c2ccccc2)CCN(CCc2ccccc2)CC1
inactive: [1] | [2] | [8] | [9] | [10] | [11] | [12] | [13]

COc1cc(CC(C)N)c(OC)cc1Br (configuration not stated)
inactive: [1] | [2] | [10] | [12] | [14] | [13]
active: [4] 44.9 µM | [7] 35.7 µM

O=C(NC(=O)c1c(F)cccc1F)Nc1cc(Cl)c(OC(F)(F)C(F)C(F)(F)F)cc1Cl (configuration not stated)
not listed: [5] | [13] | [14]
inactive: all other assays above

Nc1ccc(Cl)cc1C(=O)c1ccccc1F
not listed: [3] | [4] | [6] | [7] | [11]
inactive: all other assays above

CCC(=O)C(CCN(C)C)(c1ccccc1)c1ccccc1
not listed: [9] | [10]
inactive: all other assays above

CCCCCCCCC(=O)NCc1ccc(O)c(OC)c1
active: [14] 0.001 µM | [4] 0.001 µM | [6] 0.001 µM
not listed: [3] | [5] | [7] | [12]
inactive: all other assays above

CC(C)(C)OC(=O)c1ncn2c1[C@@H]1CCCN1C(=O)c1c(Br)cccc1-2
not listed: [5] | [10]
inactive: all other assays above

CN1C(=O)[C@@H](NC(=O)c2cc3ccccc3[nH]2)N=C(c2ccccc2)c2ccccc21
active: [3] 6.68 µM | [7] 10.6 µM
not listed: [4] | [12] | [14]
inactive: all other assays above

Cc1nnc2n1-c1sc(CCc3ccc(CC(C)C)cc3)cc1C(c1ccccc1Cl)=NC2C (configuration not stated)
active: [14] 26.6 µM
inactive: [1] | [2] | [8]

COc1ccc2c(C(=O)c3ccc(Cl)cc3)c(C)n(CC(=O)O)c2c1
active: [12] 21.1 µM | [4] 8.41 µM
inactive: [1] | [14] | [5] | [13] | [7]

CCN(CC)CCNc1ccc(CO)c2sc3ccccc3c(=O)c12
inactive: [2]

C[C@]12C=CC(=O)C=C1CC[C@@H]1[C@@H]2CC[C@@]2(C)[C@H]1CC[C@]2(C)O
not listed: [3] | [4] | [6] | [7] | [14]
inactive: all other assays above

CNC(=O)Oc1cccc2ccccc12
not listed: [11]
inactive: all other assays above

CC[C@H](O)C(C[C@H](C)N(C)C)(c1ccccc1)c1ccccc1
inactive: [1] | [11] | [14] | [5] | [6] | [13] | [7]
active: [4] 62.3 µM

CC[n+]1c(-c2ccccc2)c2cc(N)ccc2c2ccc(N)cc21
active: [11] 8.36 µM | [12] 0.841 µM | [14] 2.66 µM | [3] 3.35 µM | [4] 2.11 µM | [7] 13.3 µM
inactive: [1]

c1ccc2c(c1)Sc1ccccc1N2CC1CN2CCC1CC2 (configuration not stated)
active: [1] 3.16 µM | [14] 23.7 µM | [3] 13.3 µM | [5] 27.6 µM | [7] 26.6 µM
inactive: [2] | [6]

CCO[C@H]1O[C@@H]2OC3(C)CC[C@H]4[C@H](C)CC[C@@H]([C@H]1C)[C@@]24OO3
active: [4] 4.73 µM
not listed: [6] | [7] | [8] | [9] | [10]
inactive: all other assays above

C[C@H](CN1CCOCC1)C(C(=O)N1CCCC1)(c1ccccc1)c1ccccc1
inactive: [1] | [11] | [12] | [6] | [13]

C[C@H](N)[C@H](O)c1ccc(O)c(O)c1
inactive: [1] | [2] | [11] | [12] | [14] | [5] | [13]

Cc1ccc2c(Br)cc(Br)c(O)c2n1
inactive: [2]

O=C(CCl)c1ccc(Cl)cc1Cl
active: [3] 26.6 µM
inactive: [1] | [2] | [8] | [9] | [10] | [11] | [13]

Oc1ccc2[nH]cc(CCCCN3CC=C(c4ccccc4)CC3)c2c1
inactive: [1] | [2] | [8] | [9] | [10] | [12] | [13] | [7]

CC(=O)Oc1ccc(C2(c3ccc(OC(C)=O)cc3)Oc3ccccc3NC2=O)cc1
inactive: [2]

CC(CC(C#N)(c1ccccc1)c1ccccc1)N(C)C (configuration not stated)
not listed: [4] | [5] | [7] | [14]
inactive: all other assays above

Clc1ccc(C(OCCN2CCCCC2)c2ccccc2)cc1 (configuration not stated)
not listed: [3] | [4] | [5] | [6] | [14]
inactive: all other assays above

CN1[C@@H]2CC[C@H]1CC(OC(=O)c1cc(Cl)cc(Cl)c1)C2 (some centres not stated)
active: [4] 0.001 µM | [7] 75 µM
not listed: [3] | [5] | [12]
inactive: all other assays above

Clc1ccc(CSC(Cn2ccnc2)c2ccc(Cl)cc2Cl)cc1 (configuration not stated)
active: [3] 26.6 µM | [4] 33.5 µM
inactive: [1] | [9] | [10]

C[C@]12Cc3nonc3C[C@@H]1CC[C@@H]1[C@@H]2CC[C@@]2(C)[C@H]1CC[C@]2(C)O
inactive: [1] | [2] | [9] | [10] | [11] | [12] | [13]

Oc1ccc([C@H]2CNCc3c2ccc(O)c3O)cc1O
not listed: [3] | [4] | [7] | [12]
inactive: all other assays above

C#C[C@]1(O)CC[C@H]2[C@@H]3CCC4=CC(=O)CCC4=C3C=C[C@@]21CC
not listed: [3] | [4] | [5] | [12]
inactive: all other assays above

CNC(C)Cc1ccc2c(c1)OCO2 (configuration not stated)
active: [12] 47.4 µM
not listed: [3] | [4] | [5] | [7] | [11]
inactive: all other assays above

N#Cc1nn(-c2c(Cl)cc(C(F)(F)F)cc2Cl)c(N)c1S(=O)C(F)(F)F (configuration not stated)
inactive: [1] | [11] | [3] | [5] | [13]

CN(C)C(=O)Oc1cc(OC(=O)N(C)C)cc(C(O)CNC(C)(C)C)c1 (configuration not stated)
not listed: [5] | [7] | [8]
inactive: all other assays above

COc1ccc([C@@H]2Sc3ccccc3NC(=O)[C@@H]2O)cc1
inactive: [2]

CC#C[C@]1(O)CC[C@H]2[C@@H]3C[C@H](C)C4=CC(=O)CC[C@]4(C)[C@H]3CC[C@@]21C
active: [4] 23.7 µM
not listed: [5] | [6] | [14]
inactive: all other assays above
